The full list was thinned out, with hits kept by preference.
HT1080 IDH1KD tx = kills HT-1080 cells with IDH1 knockdown. AID 686971. Potency, µM (series often up to 46.1 µM), for inactives: at the highest dose activity, negative = toxicity, usual class: cytotoxic. HT-1080 IDH1 knockdown viability, ATP luminescence, 48 h. actives 2% (n = 360,000);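 further: potency means the concentration at half of the fitted maximal effect; 0% = DMSO wells and -100% = cell-free medium wells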
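Cytotoxicity counter-line: IDH1KD HT-1080, 48 h, CellTiter-Glo. Curves classed by r2, magnitude and activity.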
12-LOX inh = ALOX12 (human) lipoxygenase inhibition; purified 12hLO, xylenol orange hydroperoxide absorbance; AID 1671190; actives 1.1% (n = 580,000); P18054; Potency, µM (series often up to 108 µM), inactives show top-dose activity change, negative = inhibition, hits mostly inhibitors; further: potency means the concentration at half of the fitted maximal effect
Target sequence (P18054 whole entry, looked up): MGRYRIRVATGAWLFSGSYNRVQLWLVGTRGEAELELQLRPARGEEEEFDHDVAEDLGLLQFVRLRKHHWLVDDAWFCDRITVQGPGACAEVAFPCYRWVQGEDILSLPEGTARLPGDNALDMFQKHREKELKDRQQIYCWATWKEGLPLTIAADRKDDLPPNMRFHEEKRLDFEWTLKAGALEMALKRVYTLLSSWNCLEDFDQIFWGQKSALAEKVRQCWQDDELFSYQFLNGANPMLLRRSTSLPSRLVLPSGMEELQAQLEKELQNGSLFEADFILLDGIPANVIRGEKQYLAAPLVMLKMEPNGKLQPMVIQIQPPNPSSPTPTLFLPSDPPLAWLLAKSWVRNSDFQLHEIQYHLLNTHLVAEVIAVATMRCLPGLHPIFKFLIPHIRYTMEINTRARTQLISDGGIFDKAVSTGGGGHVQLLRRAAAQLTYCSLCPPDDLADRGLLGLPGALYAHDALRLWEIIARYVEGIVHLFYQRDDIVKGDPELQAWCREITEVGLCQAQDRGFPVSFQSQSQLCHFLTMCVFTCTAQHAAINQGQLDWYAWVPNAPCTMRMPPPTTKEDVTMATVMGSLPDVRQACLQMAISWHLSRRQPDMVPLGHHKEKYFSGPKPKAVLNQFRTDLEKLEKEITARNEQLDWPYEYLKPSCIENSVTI
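Purified human 12hLO at 150 nM in 25 mM Hepes, 0.01% Triton X-100, pH 7.0, preincubated 15 min at room temperature with compound. Reaction started with 40 uM arachidonic acid, 30 min at room temperature. Hydroperoxide measured by Fe-xylenol orange, 573/405 nm absorbance ratio.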
TDP1 cell CPT = DT40-hTDP1 cell growth loss with CPT; chicken DT40 Tdp1-/-;hTDP1 cells + 20 nM CPT, ATP luminescence, 48 h; AID 686979; actives 12% (n = 420,000); Potency, µM (series often up to 46.2 µM), without a hit: top-dose activity change, negative = growth inhibition, most hits filed as inhibitors; further: potency means the concentration at half of the fitted maximal effect; nearly all actives have a fitted effect of over 55% in size
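Cell growth measured by CellTiter-Glo luminescence after a minimum 48 h, 37 C compound exposure with 20 nM CPT in Tdp1-knockout DT40 cells stably expressing hTDP1, seeded 400/well; qHTS titration format.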
IL-1B inflam inh = blocks inflammasome-driven IL-1 beta release; activity change, % at 57.5 µM; THP-1 LPS/ATP IL-1B secretion, AlphaLISA, 16 h; stronger effect = lower value; actives 4.7% (n = 360,000); in the data active means activity change below about -50%; inconclusive means mostly about -30% to -49%
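Secreted IL-1B measured by AlphaLISA bead assay after 16 h compound exposure of THP-1 cells; compounds (final up to 57.5 uM) added 1 h before LPS (250 ng/mL) and ATP (1.25 mM) stimulation; lower signal means less secretion.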
TDP1 cell noCPT = qHTS for Inhibitors of human tyrosyl-DNA phosphodiesterase 1 (TDP1): qHTS in cells in absence of CPT; DT40 Tdp1-/- hTDP1 cells, no CPT, ATP luminescence, 48 h; Potency, µM (doses to about 46.2 µM), for inactives: at the highest dose activity change, negative = growth inhibition, actives largely listed as inhibitors; actives 15% (n = 420,000); AID 686978, 2013; further: potency means the concentration at half of the fitted maximal effect; nearly all actives have a fitted effect of over 55% in size
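DT40 Tdp1-/-;hTDP1 cells, no CPT (DMSO vehicle only), 400 cells/well; compounds pin-transferred; ≥48 hr, 37 °C; CellTiter-Glo 30 min RT dark, luminescence read.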
HT1080NT lethal = kills 2HG-producing HT-1080-NT fibrosarcoma cells; HT-1080-NT fibrosarcoma viability, CellTiter-Glo ATP luminescence, 48 h; Potency, µM (series often up to 46.1 µM), without a hit: at the highest dose activity, negative = less viability, most hits filed as cytotoxic; actives 1.6% (n = 360,000); AID 686970;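 further: NT is the 2HG producing partner of a matched IDH1 knockdown line; potency means the concentration at half of the fitted maximal effect; 0% = DMSO-treated cells and -100% = media-only wells without cells; nearly all actives have a fitted effect of over 55% in size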
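750 cells/well, RPMI + 5% FBS; 2 h settle, compound pin-transfer, 48 h at 37 degrees C. CellTiter-Glo 10 min RT, luminescence. Normalized to DMSO and media-only wells.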
* marks the source's active call; other numbers are inactive results; ? = inconclusive; / = no result shown; [ ] = remark or other dose. Unless noted, the call rests on the fitted dose curve; in most records, active means well fitted curve in the direction sought with a large enough effect; inconclusive means small, poorly fitted or top-dose-only effect, or another doubt; inactive means no such curve, though single readings can be large; an effect the other way counts as inactive or inconclusive. Unless noted, on the % scale 0 is the no-effect control and ±100 the full control effect.

SMILES	HT1080 IDH1KD tx	12-LOX inh	TDP1 cell CPT	IL-1B inflam inh	TDP1 cell noCPT	HT1080NT lethal
CCOC(=O)c1cccc(NC(=O)CS(=O)(=O)Cc2nc(-c3ccc(C)cc3)oc2C)c1	/	2%	/	/	/	/
Cc1cc(C)c2cc(C#N)c(N3CCCN(C(=S)NCCCN(C)C)CC3)nc2c1	?	14%	?	-56*	23µM*	?
O=c1[nH]c(NC2CCCCC2)c([N+](=O)[O-])c(=O)[nH]1	17%	0%	-5%	17	-18%	1%
FC(F)(F)c1ccc(/C=N/N2CCN(Cc3ccccc3)CC2)cc1	-23%	0%	5%	-60*	-22%	-16%
CCOc1ccc(C2c3cc(OC)c(OC)cc3CC(=O)N2c2ccc(C(=O)OC)cc2)cc1 (stereo not given)	/	-9%	/	/	/	/
CCCCCNC(=O)CCC(=O)NCCCCC	/	5%	/	/	/	/
Cc1ccc(N2C(=O)C3ON(c4ccccc4)C(c4ccncc4)C3C2=O)c(C)c1 (stereo not given)	-4%	-2%	-29%	26	-5%	-6%
CCN(CC)c1ccc(NC(=O)CN2CCN(c3ccccc3OC)CC2)cc1	/	-26%	21µM*	/	16µM*	/
CCOc1ccc(CNC(=O)c2ccc3c(c2)c(C)c(C)n3C)cc1	/	-18%	?	/	?	/
COc1ccc(Cc2nc3ccc(C(=O)N4CCCC4)cc3o2)cc1	-1%	0%	-15%	43	-8%	-3%
C=CCN(CC=C)C(=S)NC(=O)c1ccc(-c2ccccc2)cc1	-22%	?	5.8µM*	22	6.5µM*	2%
N#Cc1nc(-c2ccc(OCc3ccc(Cl)cc3)cc2)oc1NCCN1CCOCC1	/	-29%	/	/	/	/
O=C(Nc1cnc(-c2ccccc2)nc1)C1CCCC1	/	39%	/	/	/	/
CCCc1cc2c(=O)c(-c3ccccn3)coc2cc1OC	4%[9.24 µM]	7%	?	-8	8.2µM*	?
CCc1cc(=O)oc2c3c(cc(OCC(=O)NCc4cccnc4)c12)OC(C)(C)CC3	-3%	-11%	?	-1	21µM*	-3%
CC(C)=CCC/C(C)=C/CNC(=O)C[C@H]1C[C@H](C(=O)N2CCOCC2)[C@@]2(C)c3[nH]c4cc(-c5ccco5)ccc4c3CCN2C1=O	?	/	21µM*	?	13µM*	?
CN(C)c1ncnc2ccc(-c3ccc4c(c3)OCO4)cc12	/	-15%	?	/	23µM*	/
COc1ccc(/C=C/C(=O)Oc2ccc(C=O)cc2OC)cc1	6%	448%	-19%	0	-19%	2%
N=C(N)c1ccc(OCCCOc2ccc(C(=N)N)cc2)cc1	/	-11%[22.9 µM]	6.7µM*	/	6.7µM*	/
CCN(CC)c1ccc(NC(=O)c2[nH]c(C)c(C(C)=O)c2C)c(C)c1	1%	?	23µM*	-11	18µM*	2%
O=C(O)c1ccc(/C=C/C(=O)c2cccs2)cc1	/	-1%	/	/	/	/
Cc1c(C)n(Cc2ccccc2)c2ncnc(NCCCO)c12	22%	0%	13%	7	5%	22%
Cc1[nH]c2ccccc2c1CCNC(=O)c1ccc2c(c1[N+](=O)[O-])C(=O)c1ccccc1C2=O	?	0%	4.6µM*	-103*	2.9µM*	-17%
COc1ccc(S(=O)(=O)N2CCCOC2CNC(=O)C(=O)NCCc2ccco2)cc1C (stereo not given)	18µM*	0%	5.8µM*	51	7.3µM*	16µM*
CCOC(=O)c1c(NC(=O)c2cc3n(n2)C(C(F)(F)F)CC(c2ccccc2)N3)sc(C)c1C (stereo not given)	-2%	-16%	?	9	15µM*	0%
SMILES	HT1080 IDH1KD tx	12-LOX inh	TDP1 cell CPT	IL-1B inflam inh	TDP1 cell noCPT	HT1080NT lethal
C=CCNC(=S)N/N=C/c1ccc(-c2ccc(Cl)cc2Cl)o1	?	?	5.2µM*	3	5.8µM*	?
O=C(O)COc1ccc(/C=C/C(=O)c2ccc3ccccc3c2)cc1	?	/	15%	-99*	0%	?
COc1ccc(/C=C2\CCCC3C2=NN(C(=O)CSc2n[nH]c(N)n2)C3c2ccc(OC)cc2)cc1 (stereo not given)	?	-2%	23µM*	-19	?	?
CN(C)S(=O)(=O)c1ccc(Cl)c(C(=O)NNC(=O)Cn2ccc(C(F)(F)F)n2)c1	-1%	1%	12%	23	-1%	12%
Cc1ccccc1CC1(CO)CCCN(C(=O)c2ccc3ncccc3c2)C1 (stereo not given)	2%	25%	6.5µM*	27	15µM*	1%
CC(=O)N1CC(n2cc(C(=O)NCC3CC3)nn2)C1	/	15%	/	/	/	/
COc1cccc2sc(N(Cc3cccnc3)C(=O)c3ccco3)nc12	/	-11%	16µM*	/	?	/
CCCNC(=O)CSc1cn(CC(=O)N2CCCCCC2)c2ccccc12	/	-22%	-18%	/	-22%	/
OCCCNCc1cc2cc3c(cc2nc1N1CCN(c2cccc(Cl)c2)CC1)OCO3	/	-1%	7%[9.04 µM]	/	-12%	/
O=C(NCc1ccccc1)c1cc(C2CCCCN2C(=O)c2ccccc2)on1 (stereo not given)	-5%	11%	18µM*	45	13µM*	3%
CCCNC(=O)c1ccc(C)c(NC(=O)C2=C(C)OCCS2)c1	18%	10%	19%	6	-23%	?
COc1ccccc1CNc1nc(NC(C)C)nc2cc(-c3ccccc3)sc12	?	?	2.6µM*	-115*	4.1µM*	?
CC(=O)Nc1ccc(-c2ccnc3c2CC(C)(C(=O)NCc2ccc(F)c(F)c2)O3)cc1 (stereo not given)	15µM*	?	5.8µM*	46	3.3µM*	?
O=C(CN1CCN(CC(=O)Nc2cccc(F)c2)CC1)Nc1ccc(-c2ccccc2)cc1	-9%	-19%	-29%	-10	-18%	-10%
COCCNC(=O)[C@@H]1C[C@@H](O)CN1C1CCN(C(=O)c2ccccc2)CC1	/	7%	/	/	/	/
CSc1ccc(CN2CCc3c([nH]c4ccccc34)C2)cc1	-18%	?	-30%	-73*	?	-23%

Bioassay records (PubChem)
